Laboratory results published in PubChem BioAssay (NCI).
This is part of a sample that, as a whole, favours compounds with a hit. Of some 83,000 tested, about 20% had one in any assay.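 Activity criterion: percent growth below 10, measured after cells in 96-well plates were exposed to a single compound concentration for 48 hours.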 The source made the active and inactive calls.

Tests used:
Assay in all cases: NCI-60 one-dose screen, 48 h (100 = growth as untreated, 0 = no growth, -100 = all killed)
Settings in all cases: 10 µM
SK-MEL-2 melanoma = tested on: SK-MEL-2 melanoma
EKVX NSCLC = tested on: EKVX NSCLC
SN12C renal = tested on: SN12C renal
UO-31 renal = tested on: UO-31 renal
TK-10 renal = tested on: TK-10 renal
ACHN renal = tested on: ACHN renal
CAKI-1 renal = tested on: CAKI-1 renal
A498 renal = tested on: A498 renal
CCRF-CEM leukemia = tested on: CCRF-CEM leukemia
MOLT-4 leukemia = tested on: MOLT-4 leukemia
SR leukemia = tested on: SR leukemia
RPMI-8226 leukemia = tested on: RPMI-8226 leukemia
OVCAR-8 ovarian = tested on: OVCAR-8 ovarian
OVCAR-5 ovarian = tested on: OVCAR-5 ovarian
OVCAR-4 ovarian = tested on: OVCAR-4 ovarian
SK-OV-3 ovarian = tested on: SK-OV-3 ovarian
IGROV1 ovarian = tested on: IGROV1 ovarian
OVCAR-3 ovarian = tested on: OVCAR-3 ovarian
HS 578T breast = tested on: HS 578T breast
NCI/ADR-RES ovarian = tested on: NCI/ADR-RES ovarian

Measured: growth

CCOC(=O)C1=C(N)N(c2ccccc2)C2=C(C(=O)CC(C)(C)C2)C1c1ccc(Cl)cc1 (stereo not given)
inactive: SK-MEL-2 melanoma 30.2% | EKVX NSCLC 27.7% | SN12C renal 64.2% | UO-31 renal 29% | TK-10 renal 80.4% | ACHN renal 22.3% | CAKI-1 renal 50.2% | A498 renal 67.2% | CCRF-CEM leukemia 15.4% | SR leukemia 13.1% | OVCAR-8 ovarian 61.1% | OVCAR-5 ovarian 57.6% | OVCAR-4 ovarian 29.3% | SK-OV-3 ovarian 43.7% | IGROV1 ovarian 59.5% | OVCAR-3 ovarian 51.6% | HS 578T breast 71.9% | NCI/ADR-RES ovarian 25.6%
active: MOLT-4 leukemia 1.54% | RPMI-8226 leukemia 7.68%

COc1ccc(-c2cc(-c3cc(C(=O)c4ccc(Br)cc4)n4ccc(C)cc34)nc(N)c2C#N)cc1
inactive: SK-MEL-2 melanoma 107% | EKVX NSCLC 89.8% | SN12C renal 92.9% | UO-31 renal 64.3% | TK-10 renal 132% | ACHN renal 81.8% | CAKI-1 renal 68.1% | A498 renal 134% | CCRF-CEM leukemia 98.2% | MOLT-4 leukemia 101% | SR leukemia 79.1% | RPMI-8226 leukemia 86.8% | OVCAR-8 ovarian 66.3% | OVCAR-5 ovarian 91.8% | OVCAR-4 ovarian 86.1% | SK-OV-3 ovarian 105% | IGROV1 ovarian 90% | OVCAR-3 ovarian 108% | HS 578T breast 90.8% | NCI/ADR-RES ovarian 82.6%

CCNCCCn1c2c(c3cc(OC)c(OC)cc3c1=O)C(=O)c1cc3c(nc1-2)OCO3
inactive: SK-MEL-2 melanoma 125% | EKVX NSCLC 76.6% | TK-10 renal 98.3% | A498 renal 87.1% | OVCAR-4 ovarian 57.9% | SK-OV-3 ovarian 35.4% | IGROV1 ovarian 18.4% | HS 578T breast 97.4%
active: SN12C renal -89.2% | UO-31 renal -97.8% | ACHN renal 2.02% | CAKI-1 renal 7.87% | CCRF-CEM leukemia 0.158% | MOLT-4 leukemia -14.2% | SR leukemia -7.45% | RPMI-8226 leukemia -34.7% | OVCAR-8 ovarian -64.5% | OVCAR-5 ovarian -88.7% | OVCAR-3 ovarian -90.1% | NCI/ADR-RES ovarian -30.8%

Cc1ccn2c(C(=O)c3ccc(Br)cc3)cc(-c3cc(-c4ccc(N(C)C)cc4)c(C#N)c(N)n3)c2c1
inactive: SK-MEL-2 melanoma 81.1% | EKVX NSCLC 68.2% | SN12C renal 76.5% | UO-31 renal 63.3% | TK-10 renal 98.9% | ACHN renal 71.5% | CAKI-1 renal 67.2% | A498 renal 91.9% | CCRF-CEM leukemia 94.3% | MOLT-4 leukemia 94% | SR leukemia 64.3% | RPMI-8226 leukemia 83.7% | OVCAR-8 ovarian 38.2% | OVCAR-5 ovarian 66% | OVCAR-4 ovarian 63.3% | SK-OV-3 ovarian 93.8% | IGROV1 ovarian 76.6% | OVCAR-3 ovarian 50.2% | HS 578T breast 70.2% | NCI/ADR-RES ovarian 72%

C=C1CCC2C3(C)COC(c4cccc(F)c4)OC3CCC2(C)C1CC(O)C1=CCOC1=O (stereo not given)
inactive: SK-MEL-2 melanoma 75.9% | EKVX NSCLC 87.9% | SN12C renal 44.3% | UO-31 renal 57.1% | TK-10 renal 113% | ACHN renal 68.6% | CAKI-1 renal 74.7% | A498 renal 125% | CCRF-CEM leukemia 23.2% | MOLT-4 leukemia 41% | SR leukemia 40.4% | RPMI-8226 leukemia 20.6% | OVCAR-8 ovarian 15.1% | OVCAR-5 ovarian 76.1% | OVCAR-4 ovarian 67.1% | SK-OV-3 ovarian 108% | IGROV1 ovarian 61.1% | OVCAR-3 ovarian 62.1% | HS 578T breast 74.6%
active: NCI/ADR-RES ovarian 4.5%

CCCn1c(O)c(N=Nc2nc(-c3cc4ccccc4oc3=O)cs2)c2cc(Br)ccc21
inactive: SK-MEL-2 melanoma 102% | EKVX NSCLC 92.8% | SN12C renal 95.2% | UO-31 renal 85.1% | TK-10 renal 125% | ACHN renal 91.1% | CAKI-1 renal 96.4% | A498 renal 130% | CCRF-CEM leukemia 98.9% | MOLT-4 leukemia 107% | SR leukemia 101% | RPMI-8226 leukemia 97.9% | OVCAR-8 ovarian 105% | OVCAR-5 ovarian 98.3% | OVCAR-4 ovarian 98.9% | SK-OV-3 ovarian 110% | IGROV1 ovarian 106% | OVCAR-3 ovarian 100% | HS 578T breast 83.4% | NCI/ADR-RES ovarian 95.4%

CN1CCN(c2ccc(C(=O)/C=C/c3cc(C(F)(F)F)ccc3Cl)cc2)CC1
inactive: SK-MEL-2 melanoma 65.3%
active: EKVX NSCLC -91.9% | SN12C renal -90.1% | UO-31 renal -99.2% | TK-10 renal -94.4% | ACHN renal -96.8% | CAKI-1 renal -95.2% | A498 renal -49.7% | CCRF-CEM leukemia 2.2% | MOLT-4 leukemia 2.26% | SR leukemia 1.37% | RPMI-8226 leukemia 3.72% | OVCAR-8 ovarian -51.5% | OVCAR-5 ovarian -91% | OVCAR-4 ovarian -36.5% | SK-OV-3 ovarian 6.75% | IGROV1 ovarian -82.7% | OVCAR-3 ovarian -37.7% | HS 578T breast 3.68% | NCI/ADR-RES ovarian -56.9%

Cc1cc(C)nc(/N=C(\N)Nc2ccc(S(=O)(=O)Nc3nc(C)cc(C)n3)cc2)n1
inactive: SK-MEL-2 melanoma 107% | EKVX NSCLC 104% | SN12C renal 111% | UO-31 renal 85% | TK-10 renal 105% | ACHN renal 115% | CAKI-1 renal 100% | A498 renal 112% | CCRF-CEM leukemia 96.2% | MOLT-4 leukemia 104% | SR leukemia 99.8% | RPMI-8226 leukemia 98.9% | OVCAR-8 ovarian 107% | OVCAR-5 ovarian 119% | OVCAR-4 ovarian 111% | SK-OV-3 ovarian 106% | IGROV1 ovarian 106% | OVCAR-3 ovarian 112% | HS 578T breast 103% | NCI/ADR-RES ovarian 110%

O=c1[nH]c2ccccc2cc1CSc1ccc(Nc2nccc(-c3ccc4c(c3)OCO4)n2)cc1
inactive: SK-MEL-2 melanoma 108% | EKVX NSCLC 94.2% | SN12C renal 96% | UO-31 renal 95.6% | TK-10 renal 89.4% | ACHN renal 94.7% | CAKI-1 renal 98% | A498 renal 121% | CCRF-CEM leukemia 98.4% | MOLT-4 leukemia 102% | SR leukemia 81.7% | RPMI-8226 leukemia 81.3% | OVCAR-8 ovarian 75% | OVCAR-5 ovarian 98.3% | OVCAR-4 ovarian 27% | SK-OV-3 ovarian 116% | IGROV1 ovarian 103% | OVCAR-3 ovarian 50.7% | HS 578T breast 41.3% | NCI/ADR-RES ovarian 83.7%

Cc1cc(=O)oc2cc(OCCCCOc3ccc(/C=C/C(=O)Nc4ccc(F)c(Cl)c4)cc3)ccc12
inactive: SK-MEL-2 melanoma 117% | EKVX NSCLC 96.4% | SN12C renal 96.4% | UO-31 renal 86.1% | TK-10 renal 112% | ACHN renal 107% | CAKI-1 renal 96% | A498 renal 108% | CCRF-CEM leukemia 92.7% | MOLT-4 leukemia 93.5% | SR leukemia 89% | RPMI-8226 leukemia 92.6% | OVCAR-8 ovarian 85.2% | OVCAR-5 ovarian 101% | OVCAR-4 ovarian 37.9% | SK-OV-3 ovarian 122% | IGROV1 ovarian 109% | OVCAR-3 ovarian 97.2% | HS 578T breast 111% | NCI/ADR-RES ovarian 88.7%

O=C(Cc1ccc2c(c1)CN(C1CCC(=O)NC1=O)C2=O)NCc1cccc2ccccc12 (stereo not given)
active: SK-MEL-2 melanoma -45.7% | EKVX NSCLC 1.9% | SN12C renal -7.92% | UO-31 renal -33.8% | ACHN renal -19% | CAKI-1 renal 7.68% | A498 renal -13.2% | CCRF-CEM leukemia 9.65% | MOLT-4 leukemia -15.2% | OVCAR-8 ovarian -3.71% | OVCAR-5 ovarian -11% | OVCAR-4 ovarian -2.52% | SK-OV-3 ovarian -7.7% | IGROV1 ovarian -13.5% | OVCAR-3 ovarian -22.3% | HS 578T breast -11.3% | NCI/ADR-RES ovarian -18.5%
inactive: TK-10 renal 18% | SR leukemia 13.6% | RPMI-8226 leukemia 18%

CC1(C)[C@@H](NCO)CC[C@]2(C)[C@H]3C(=O)C=C4[C@@H]5C[C@](C)(CO)CC[C@]5(C)CC[C@@]4(C)[C@]3(C)CC[C@@H]12
active: RPMI-8226 leukemia -1.48%
inactive: SK-MEL-2 melanoma 94.6% | EKVX NSCLC 75.5% | SN12C renal 72% | UO-31 renal 54.9% | TK-10 renal 107% | ACHN renal 63.1% | CAKI-1 renal 59.1% | A498 renal 140% | CCRF-CEM leukemia 70.3% | MOLT-4 leukemia 16.5% | SR leukemia 10.3% | OVCAR-8 ovarian 70.9% | OVCAR-5 ovarian 66.1% | OVCAR-4 ovarian 55.4% | SK-OV-3 ovarian 92.8% | IGROV1 ovarian 53.8% | OVCAR-3 ovarian 85.4% | HS 578T breast 44% | NCI/ADR-RES ovarian 56%

COc1ccc(CN2[C@H](C(=O)NCc3ccc(C(=O)NO)cc3)Cc3c([nH]c4ccccc34)[C@H]2C2CC2)cc1
inactive: SK-MEL-2 melanoma 44.9% | EKVX NSCLC 51.6% | SN12C renal 70.5% | UO-31 renal 66.4% | TK-10 renal 53.2% | ACHN renal 76.4% | CAKI-1 renal 72.3% | A498 renal 65% | CCRF-CEM leukemia 28.8% | MOLT-4 leukemia 26.6% | SR leukemia 25.5% | RPMI-8226 leukemia 47.3% | OVCAR-8 ovarian 39.3% | OVCAR-5 ovarian 34.4% | OVCAR-4 ovarian 51.8% | SK-OV-3 ovarian 62% | IGROV1 ovarian 50.5% | OVCAR-3 ovarian 48.7% | HS 578T breast 32.6% | NCI/ADR-RES ovarian 84%

O=c1[nH]c2ccc(Cl)cc2cc1CSc1ccc(Nc2nccc(-c3ccc(Cl)cc3)n2)cc1
active: OVCAR-8 ovarian -0.363% | OVCAR-4 ovarian -59.9% | OVCAR-3 ovarian -63.1%
inactive: SK-MEL-2 melanoma 99.2% | EKVX NSCLC 82% | SN12C renal 72.9% | UO-31 renal 90% | TK-10 renal 36.4% | ACHN renal 83.5% | CAKI-1 renal 84.9% | A498 renal 118% | CCRF-CEM leukemia 74.8% | MOLT-4 leukemia 46.4% | SR leukemia 54.2% | RPMI-8226 leukemia 73% | OVCAR-5 ovarian 81.3% | SK-OV-3 ovarian 122% | IGROV1 ovarian 84.7% | HS 578T breast 56.8% | NCI/ADR-RES ovarian 50.2%
